Screening data as filed in PubChem BioAssay.
CHX counter: counter-screen hit for Shiga toxin inhibitors, cycloheximide; cell reporter, cycloheximide protein synthesis inhibition counterscreen; 300,000 tested, 12% active; max response, %; in the data active = max response mostly above about 13%, no sharp cut-off; inactive = mostly below about 14%; note: read at 38.3 µM for the half of the compounds with a filed dose
RE007 growth inh: less growth of the S. pombe RE007 Vpr strain | S. pombe RE007 Vpr strain, BacTiter-Glo ATP luminescence, 24 h | Potency, µM (doses to about 92.2 µM), hits mostly inhibitors | 360,000 tested, 0.21% active | AID 651644; active = well fitted falling curve with a large enough effect; inconclusive = small, poorly fitted or top-dose-only effect; inactive = no such curve, though single readings can be large or run the other way; note: nearly all actives have a fitted effect of over 50% in size
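Fission yeast strain RE007, carrying one chromosomally integrated HIV-1 vpr copy, was seeded at OD 0.01 in PMG+AL medium with 23 nL pinned compound. After 24 h at 30 °C and 99% humidity, viability was read by BacTiter-Glo luminescence.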
Shiga toxin inh: Shiga toxin inhibition | Vero cells, Shiga toxin protein synthesis inhibition reporter | inhibition, % at 38.7 µM | 290,000 tested, 9.2% active | AID 2315; in the data active = inhibition mostly above about 28%, no sharp cut-off; inactive = mostly below about 43%
TbPYK inhibitor: T. brucei pyruvate kinase inhibition. Q57TT1. TbPYK enzyme, Kinase-Glo Plus ATP luminescence, 45 min. Potency, µM (titrated, usually from 76.8 µM), actives largely listed as inhibitors. 410,000 tested, 0.12% active. AID 624173; note: nearly all actives have a fitted effect of over 50% in size
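Activity of T. brucei pyruvate kinase was followed by Kinase-Glo Plus luminescence after the enzyme reacted 45 min at room temperature with 130 uM ADP (final) and substrate. Test compounds were added before ADP at multiple concentrations.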
Giardia FBPA inh: Giardia lamblia aldolase inhibition; A8B2U2; purified Giardia FBPA; Potency, µM (titrated, usually from 59.6 µM), usual class: inhibitors; 290,000 tested, 0.71% active; AID 2451; note: nearly all actives have a fitted effect of over 55% in size
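Giardia FBPA (40 nM reagent) was preincubated 10 min at RT with compound (up to 57.5 uM final), then substrate plus GAPDH/TPI/NAD/arsenate coupling system with diaphorase/resazurin was added; resorufin fluorescence (525/598 nm) was read after 20 min.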
LmPK inh: blocks Leishmania mexicana pyruvate kinase activity. Q27686. purified LmPK, Kinase-Glo ATP luminescence, 1 h. Potency, µM (top dose mostly 57.5 µM), actives largely listed as inhibitors. 290,000 tested, 0.37% active. AID 1721
Target sequence (Q27686 whole entry, looked up): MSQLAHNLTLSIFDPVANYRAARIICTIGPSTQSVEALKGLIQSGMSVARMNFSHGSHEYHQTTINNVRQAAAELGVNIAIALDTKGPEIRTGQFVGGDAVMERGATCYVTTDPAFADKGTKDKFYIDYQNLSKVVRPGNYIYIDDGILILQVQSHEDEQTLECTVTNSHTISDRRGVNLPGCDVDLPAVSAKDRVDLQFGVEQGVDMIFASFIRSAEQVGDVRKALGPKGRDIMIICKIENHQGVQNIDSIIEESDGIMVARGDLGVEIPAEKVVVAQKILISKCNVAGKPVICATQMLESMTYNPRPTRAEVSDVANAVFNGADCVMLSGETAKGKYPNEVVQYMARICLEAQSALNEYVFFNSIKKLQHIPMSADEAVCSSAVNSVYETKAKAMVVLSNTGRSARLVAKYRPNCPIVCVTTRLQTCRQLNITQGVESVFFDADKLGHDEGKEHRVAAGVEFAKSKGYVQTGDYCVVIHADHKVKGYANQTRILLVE
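ATP generated from ADP (0.1 mM) and PEP (0.5 mM) by 0.1 nM LmPK over 1 h at room temperature (pH 7.2 imidazole buffer) was detected by coupled luciferase luminescence. Values were normalized to uninhibited and no-enzyme wells.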
A number is an active result; i = inactive; ? = inconclusive; nt = not tested or not shown; [ ] = remark or other dose. Many of the other results were omitted from the sample, so hits are more common in it than they were. Unless noted, calls come from the whole dose curve; as a rule, active = well fitted curve in the direction sought with a large enough effect; inconclusive = small, poorly fitted or top-dose-only effect, or another doubt; inactive = no such curve, though single readings can be large; an effect the other way counts as inactive or inconclusive.

SMILES | CHX counter | RE007 growth inh | Shiga toxin inh | TbPYK inhibitor | Giardia FBPA inh | LmPK inh
O=C(NC1CCCCC1)c1ccc(N2CCCC2=O)cc1 | i | i | i | i | i | i
CC(=O)c1sc(-c2ccc(Cl)cc2)cc1N | 26.6 | i | 35.5 | i | i | i
COCCN(C(C)=O)c1nnc(-c2cnccn2)s1 | i | i | i | i | i | i
Cc1noc(C(F)(F)F)c1C(=O)NNC(=O)c1cccc(C(F)(F)F)c1 | i | i | i | i | i | i
Cc1cccc(NC(=O)CNC(=O)CSc2nnc(C(F)(F)F)n2C)c1C | nt | i | nt | i | nt | nt
Cc1ccc(C(=O)O/N=C(\N)c2ccccn2)cc1C | i | i | i | ? | i | ?
Cc1ccc2nc(/C=C/c3cccc(F)c3)ccc2c1 | 65 | i | 90 | i | i | i
CC(C)CCOCC(=O)Nc1cccc(C(=O)O)c1 | 105.1 | i | 120.4 | i | i | i
Cc1cc(NC(=O)c2ccccc2)n(-c2nc3ccccc3[nH]2)n1 | i | i | i | i | i | i
CCC(Sc1nc(C)cc(=O)[nH]1)C(=O)Nc1nc(-c2ccccc2)cs1 (configuration not stated) | 31.0 | i | i | i | i | i
O=C(NCCN1CCCCC1)c1ccc2c(c1)OCCO2 | 13.6 | i | i | i | i | i
Cc1cc(NC(=O)C(C)(C)Oc2ccc(Cl)cc2)cc(-c2nc3ncccc3o2)c1O | nt | nt | nt | i | nt | nt
COc1ccc(/C=C/c2ccncc2)cc1 | 40 | i | 94 | i | nt | i
COc1ccc(CCC(=O)N2CCCSC2=Nc2ccc(C(C)=O)cc2)cc1 | 21 | i | i | i | i | i
C/C(=N/NC(=O)c1ccc2c(c1)OCO2)c1ccc(Br)s1 | i | i | 49 | i | i | i
C/C(=N\N=c1/sc2ccccc2n1C)c1ccccn1 | 78.0 | i | 68.6 | i | i | i
CC(=O)c1cccc(NC(=O)NCc2ccco2)c1 | i | i | i | i | i | i
CCOc1ccccc1CNC(=O)CC(C)n1ccc(C)n1 (configuration not stated) | nt | nt | nt | i | nt | nt
CC(C)c1ccc(NC(=O)c2ccccc2NC(=O)C2CCCCC2C(=O)O)cc1 (configuration not stated) | 39 | i | 60 | i | i | i
CS(=O)(=O)c1ccc(CNC(=O)[C@@H]2C[C@H]2[C@@H](NP(=O)(c2ccccc2)c2ccccc2)c2ccccc2)cc1 | nt | nt | nt | nt | i | nt
COc1cccc(-c2ccc3c(N)c(C(=O)NC4CC4)sc3n2)c1 | 37 | i | 104 | i | i | i
Cc1nn(C)c(=O)c(N)c1-c1cc(-c2ccc(Cl)c(Cl)c2)n[nH]1 | i | i | i | i | i | i
COc1ccc2oc(C(=O)Nc3ccccn3)c(C)c2c1 | 57 | i | 66 | i | i | i
O=[N+]([O-])c1ccc(-c2cn(-c3ccccc3F)c(=S)[nH]2)cc1 | 42 | i | 131 | i | i | i
CCSc1nnc(NC(=O)c2cc(C)on2)s1 | i | ? | i | i | i | i
SMILES | CHX counter | RE007 growth inh | Shiga toxin inh | TbPYK inhibitor | Giardia FBPA inh | LmPK inh
CCN(CC)C(=O)c1ccc(Oc2ccc([N+](=O)[O-])cc2Cl)cc1 | i | i | i | i | i | i
Cc1cc(N2O[C@H]3C=C[C@@H]2C3)no1 | nt | i | nt | i | nt | nt
COc1ccc(/C=N/Nc2nccnc2Cl)c(OC)c1 | 29 | i | 78 | i | i | 10µM
CC[C@H](C)[C@H](NC(=O)[C@H](Cc1ccc(O)cc1)NC(=O)[C@@H]1CCCN1C(=O)[C@H](CCCN=C(N)N)NC(=O)[C@H](CCCN=C(N)N)NC(=O)[C@@H]1CCCN1C(=O)[C@H](CCCCN)NC(=O)[C@H](CC(N)=O)NC(=O)[C@H](CCC(N)=O)NC(=O)[C@H](Cc1ccc(O)cc1)NC(=O)[C@H](CC(C)C)NC(=O)[C@@H]1CCC(=O)N1)C(=O)N[C@@H](CC(C)C)C(=O)O | i | nt | i | nt | i | nt
CNC(=S)NCCCCc1cnc[nH]1 | i | nt | i | nt | 11µM | nt
CCCCCCCCCCCCCC[C@@H](O)[C@@H](O)[C@@H](N)CO | i | nt | i | nt | i | nt
Cc1ccc(-c2nc3cc(C(C)C)ccc3o2)cc1NC(=O)c1cc([N+](=O)[O-])ccc1N1CCOCC1 | nt | nt | nt | i | nt | nt
O=C(NC1CCCCCC1)c1ccc(N2CCCC2=O)cc1 | i | i | 74 | i | i | ?
COc1cccc(Cn2c(C(C)n3c(-c4cnccn4)nc4ccccc43)nc3ccccc32)c1 (configuration not stated) | nt | i | nt | nt | nt | nt
Cc1[nH]n(-c2nc(-c3ccccc3)cc(=O)[nH]2)c(=O)c1CCO | i | i | i | i | ? | i
Cc1ccc(COc2ccc(-c3nnco3)cc2)cc1 | 40 | nt | 67 | i | i | i
CC(C)(C)n1cnc2cc(NC(=O)c3ccco3)ccc21 | 25 | i | 62 | i | i | i
